Screening data as filed in PubChem.
A selection: hits, their analogues and other compounds. The true share with any hit is near 5.6%.
VP16 counter – VP16 counterscreen qHTS for inhibitors of ROR gamma transcriptional activity; 3.5% of 310,000 active; Potency, µM (doses to about 53.6 µM), hits mostly inhibitors; Drosophila S2 Gal4-VP16 UAS-luciferase, luminescence, 20 h; AID 2546, 2010;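 also: Gal4-VP16 expression switched on by copper sulfate through the metallothionein promoter; nearly all actives have a fitted effect of over 50% in size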
PKM2 act – qHTS Assay for Activators of Human Muscle isoform 2 Pyruvate Kinase; purified PKM2, Kinase-Glo ATP luminescence, activation; response scale: 0% is enzyme alone, no compound; AID 1631, 2009; Potency, µM (series often up to 57.5 µM), hits mostly activators; 0.34% of 260,000 active; also: nearly all actives have a fitted effect of over 55% in size
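hPK-M2, >95% pure; 0.1 mM ADP / 0.5 mM PEP final; imidazole pH7.2 buffer w/ 7 mM MgCl2, 50 mM KCl; 1 h RT; Kinase-Glo lum. Intermediate enzyme activity for dual inhibitor/activator qHTS.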
Six1-Eya2 blk – qHTS Assay for Inhibitors of the Six1/Eya2 Interaction; AlphaScreen GST-Six1/His-Eya2 binding, biochemical; active compounds read low; activity change, % (test concentration not listed); 0.56% of 360,000 active; AID 651725, 2012; in the data active = activity change below about -65%; inconclusive = mostly about -30% to -63%
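Compounds are tested against tagged Six1 and Eya2 proteins bridged by glutathione donor and nickel acceptor beads; after a one-hour incubation at 37 °C without light, AlphaScreen emission is recorded.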
RORgamma inh – qHTS for inhibitors of ROR gamma transcriptional activity; Nuclear receptor ROR-gamma (Mus musculus), P51450; Drosophila S2 Gal4-RORgamma UAS-luciferase reporter, 20 h; Potency, µM (highest dose often 53.6 µM), most hits filed as inhibitors; 5.4% of 310,000 active; AID 2551, 2010; also: nearly all actives have a fitted effect of over 60% in size
Target sequence (P51450 whole entry, looked up, the tested form may be a part): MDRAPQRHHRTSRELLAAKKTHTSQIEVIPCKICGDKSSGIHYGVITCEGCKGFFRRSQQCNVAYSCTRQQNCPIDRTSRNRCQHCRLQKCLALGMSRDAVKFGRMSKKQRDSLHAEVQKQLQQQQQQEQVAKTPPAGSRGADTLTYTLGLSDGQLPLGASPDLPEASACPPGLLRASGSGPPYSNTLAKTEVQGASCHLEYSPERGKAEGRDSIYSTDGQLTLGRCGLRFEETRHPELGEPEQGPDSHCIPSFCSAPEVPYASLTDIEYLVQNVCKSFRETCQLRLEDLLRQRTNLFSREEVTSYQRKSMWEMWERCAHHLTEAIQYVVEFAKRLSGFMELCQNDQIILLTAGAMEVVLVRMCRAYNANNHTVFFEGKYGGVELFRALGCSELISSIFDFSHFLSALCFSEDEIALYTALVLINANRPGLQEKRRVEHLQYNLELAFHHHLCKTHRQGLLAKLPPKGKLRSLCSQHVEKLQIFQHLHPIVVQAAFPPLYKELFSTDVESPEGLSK
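Stably transfected Drosophila Schneider cells are the test system, with ROR gamma fused to Gal4 and luciferase under UAS control; luminescence is read after 20 hr of 700 uM copper sulfate induction at ambient temperature.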
CtBP-E1A inh – qHTS Assay for Inhibitors of the CtBP/E1A Interaction | AID 651724, 2012 | CtBP / adenovirus E1A interaction (AlphaScreen) | activity change, % (no concentration beside the values) | AlphaScreen GST-E1A/His-CtBP binding, 1536-well; active compounds read low | 0.49% of 340,000 active; in the data active = activity change below about -65%; inconclusive = mostly about -30% to -63%
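GST-E1A and His-tagged CtBP (125 nM each as 5X stock) were preincubated with pin-transferred compound for 2 h at 37 °C in the dark, then glutathione donor and nickel acceptor beads were added for 1 h before AlphaScreen reading.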
A number is an active result; n = inactive; u = inconclusive; x = no result shown; ! = a repeat was not active; [ ] = another dose, or the depositor's remark. Unless noted, calls follow the shape of the dose curve; as a rule, active = well fitted curve in the direction sought with a large enough effect; inconclusive = small, poorly fitted or top-dose-only effect, or another doubt; inactive = no such curve, though single readings can be large; an effect the other way counts as inactive or inconclusive.

SMILES | VP16 counter | PKM2 act | Six1-Eya2 blk | RORgamma inh | CtBP-E1A inh
Cc1ccc(Cl)cc1NC(=S)N(CCN(C)C)C(C)c1ccccn1 (stereo not drawn) | n | n | u | 10µM | u
C=CCOc1c(CNc2ccc(S(N)(=O)=O)cc2)cccc1OC | n | n | n | n | n
COCCCNC(=S)NCCNc1nc2cc(C)cc(C)c2cc1C#N | u | n | n | 8.9µM | n
CC1(C)SC(=S)N(/N=C/c2ccccc2O)C1N(O)C(=O)Nc1ccccc1 (stereo not drawn) | u | n | n | 17.8µM | u
COc1cccc(C(=O)CSc2nccn2C)c1 | u | n | n | 10µM | n
CC1=CN2C(=N)/C(=C/c3ccc(Sc4ccc(C)cc4)o3)C(=O)N=C2S1 | 4µM | n | n | 2.2µM | n
COc1ccc(NS(=O)(=O)c2cccs2)cc1S(=O)(=O)N1CCOCC1 | n | n | n | n | n
CCCCCCCc1ccc(C2NC(=S)NC3=C2C(=O)c2ccccc23)cc1 (stereo not drawn) | u | n | n | 5.62µM | n
CCOC(=O)/C(=N/Nc1ccc(Cl)cc1)Sc1nnnn1-c1ccc(C)cc1 | u | n | n | 6.3µM | n
O=C1CCCN1CCC1CCN(C2CC(=O)N(Cc3ccc(N4CCCC4=O)cc3)C2=O)CC1 (stereo not drawn) | u | n | n | 7.1µM | n
COc1ccc(S(=O)(=O)N2CCCOC2CNC(=O)C(=O)NC2CCCC2)cc1 (stereo not drawn) | n | n | n | n | n
Cc1sc2ncnc(NCC(C)(C)N3CCOCC3)c2c1C | 18µM | n | n | u | n
CC(/C=N/n1c(-c2ccncc2)n[nH]c1=S)=C\c1ccco1 | n | n | n | n | x
N#CC1=C(N)C(C#N)(C#N)C(c2cccnc2)C2CC(c3ccccc3)CC=C12 (stereo not drawn) | 17.8µM | n | n | 11.2µM | n
O=C(O)CCCC/C=C(\c1ccccc1)c1cccnc1 | n | x | x | n | x
COc1ccc(NC(=O)CC2C(=O)N(c3ccc(OC)cc3)C(=S)N2NC(=O)c2cccc(F)c2)cc1 (stereo not drawn) | u | n | n | 12.6µM | n
COc1ccc(-c2noc(CCCC(=O)O)n2)cc1 | 0.35µM | n | n | 0.32µM | n
O=c1ncn(-c2ccccc2C(F)(F)F)c2ncccc12 | n | n | n | n | x
Cc1cc(N2CCOCC2)n2nc(-c3cccc(F)c3)cc2n1 | n | n | n | n | n
COCCCNC(=S)Nc1cc(C)c(C)cc1C | 35µM | n | n | 7.1µM | n
N#Cc1c2c(c(-c3ccccc3Cl)[nH]c1=S)CCCC2 | 16µM | n | n | 16µM | n
O=C(N/N=C/c1cc([N+](=O)[O-])ccc1Cl)c1cc(-c2ccccc2)nc2ccccc12 | n | n | n | n | n
Cc1nc2ccc(Br)cn2c1C(=O)N/N=C\c1ccc(C(C)C)cc1 | 5.01µM | n | n | 5.62µM | x
COc1ccc2nc(Cl)c(C3CC(c4ccco4)=NN3C(=O)CCC(=O)O)cc2c1 (stereo not drawn) | u | n | n | n | n
O=C(CCCOc1ccccc1)Nc1ccc(Cl)cn1 | n | n | n | n | n
SMILES | VP16 counter | PKM2 act | Six1-Eya2 blk | RORgamma inh | CtBP-E1A inh
COc1cccc(N2CCN(c3ncnc4c3[nH]c3ccccc34)CC2C)c1 (stereo not drawn) | 14.1µM | n | x | u | x
CC(=O)Oc1ccc(N(c2ccccc2)S(=O)(=O)c2ccc(C)cc2)cc1 | n | n | n | n | n
NC(=O)C1CCN(Cc2nc3cc(C(F)(F)F)ccc3c(=O)[nH]2)CC1 | n | n | n | n | x
O=C(N/N=C/c1cc([N+](=O)[O-])ccc1O)c1cc(-c2ccccc2)nc2ccccc12 | 4µM | n | u | 3.2µM | n
CC(=O)OC(/C(O)=C(\C#N)c1nc2ccccc2[nH]1)c1ccccc1 (stereo not drawn) | u | n | n | 14.1µM | n
C=CCOc1ccc(C(=O)CC)cc1OC | n | n | n | n | n
N/C(Cc1ccc(Cl)cc1)=N\OC(=O)c1cccc2ccccc12 | 10µM | n | n | u | n
CN1CCN(C(=O)CCCN2C(=O)/C(=C/c3ccccc3)SC2=S)CC1 | n | n | n | n | n
CC(C1CC1)N(Cc1ccccc1)C(=S)Nc1cccc(C(F)(F)F)c1 (stereo not drawn) | u | n | n | 11.2µM | n
Nc1nc2c(nnn2C2CC(O)C(CO)O2)c(=O)[nH]1 (stereo not drawn) | x | x | n | x | n
COc1ccc(/C=N/NC(=O)c2[nH]c3ccc(Br)cc3c2-c2ccccc2)c(C(=O)O)c1OC | n | n | u | n | u
CC1CC(C)(C)NC(=S)N1CCCC(=O)Nc1ccc(F)c(F)c1 (stereo not drawn) | u | n | n | u | n
CN1CCN(C(=S)NC(=O)/C=C/c2ccccc2Cl)CC1 | u | n | n | 2.51µM | n
COc1cccc(C(=O)NCCS(=O)(=O)N2CCC(C)CC2)c1 | x | x | n | x | n
c1ccc(CN2c3ccccc3-c3nc4ccccc4n3C2c2ccccn2)cc1 (stereo not drawn) | n | n | n | 16µM | n
CCOC(=O)c1csc(NC(=O)c2ccc3c(c2)OCCO3)n1 | n | n | n | n | n
CN(C)c1ccc(/C=N/NC(=S)NCc2ccccc2)cc1 | 2.8µM | n | u | 0.45µM | u
Cc1nnc(NC(=O)CSc2ccccc2N)s1 | n | n[11.5 µM] | n | n | x
C=CCc1c(C)nc(-c2ccccc2)nc1Nc1ccccc1O | n | n | n | u | n
O=C1C(Cc2ccc(O)cc2)NC(=S)N1C1CCCCC1 (stereo not drawn) | n | n | n | n | n
O=C(NC(C(=O)N/N=C/c1cc([N+](=O)[O-])ccc1O)c1n[nH]c(=O)c2ccccc12)c1ccccc1 (stereo not drawn) | n | x | -90 | n | -88
O=C(NC(=S)NCCN1CCOCC1)c1cccc(Cl)c1 | u | n | n | 11.2µM | n
O=[N+]([O-])c1cccc(C=Nc2cccc3ccccc23)c1O | n | n | n | 1.58µM | n
O=S(=O)(c1cnc(Cl)c(Cl)c1)N1CCN(c2ncccn2)CC1 | n | n | n | n | n
COCCNC(=O)c1c[nH]c2ccc(S(=O)(=O)N(C)c3ccc(C)c(C)c3)cc2c1=O | n | x | n | n | n
CC(=O)NC(c1ccc2ccccc2c1)c1ccc2cccnc2c1O (stereo not drawn) | 1.6µM | n | -89 | 5µM | -66
CN1CCO/C1=C(\C(Cl)=C(Cl)Cl)[N+](=O)[O-] | n | n | n | n | n
CCN(CC)c1ccc(C(NC(=O)C(C)C)c2ccc3cccnc3c2O)cc1 (stereo not drawn) | x | x | -71.9 | x | u
Cc1nc(SCC(=O)Nc2nc3ccccc3s2)c(C#N)c(C)c1C | u | n | n | 0.35µM | n
CCN(C(=O)CSc1nc2ccccc2n1C)C1CCS(=O)(=O)C1 (stereo not drawn) | x | x | n | x | x
